From PubChem BioAssay AID1508600 (Functional Genomics Laboratory (NCATS/FGL), 2020)
Hit rate of the full screen: of about 53,000 sequences, about 3,700 (7%) were called active. Many of the other results were omitted from the sample, so actives are more common in it than they were. Unmarked numbers belong to inactive results.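 The calls were made as follows: active = gene knockdowns whose robust z-score for IL-1 alpha signal is at least 2 or at most -2, so actives lie on both sides; inactive = the rest.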

Assay: Components of the Cytosolic LPS Sensing Pathway: Gene Identification via Genome-wide siRNA Screen;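 also: robust z of the log signal after scaling to non-targeting control siRNA wells of the plate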
Settings: RAW264.7 macrophages, IL-1a HTRF, actives lie on both sides, screened at 100 nM (by protocol), cells primed 5 h with Pam3CSK4 first
Summary of the method: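 IL-1a HTRF of supernatants after 24 hour LipidA transfection of Pam3CSK4-primed (5 hours) RAW264.7 cells, 48h post-siRNA transfection (100 nM). Scores: percent of plate negative-control median, then log-based robust z-score.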

Row | Sequence | z-score
1 | GGGAUGCGGAGGUUUAAGATT against Dhx37 | 0.815
2 | GGUGGAUAUUCCAUCUAUUTT against Snx14 | 2.76 (active)
3 | GCUACUGCAUUCUCUAUCATT against Actl9 | 1.94
4 | CCAAGCCAAGCAAUCUUGATT against Chat | -0.247
5 | GGGCGAUGAAGAAGAGAAATT against Smad1 | -0.443
6 | CCAAUGCAAUGUUAGCUUUTT against Tas1r3 | 0.898
7 | GCUUACAUCCAAGCCGUCUTT against Prss41 | 0.283
8 | GGAGACUAUUACCAUACUGTT against P4ha2 | -0.991
9 | GCUAUUUGACUUGUUGUAATT against Rab30 | 0.269
10 | GGAGGUGGAACUGCUGUAUTT against Fam180a | -0.257
11 | GGUCAUCGUGUGCAACCUCTT against Zcchc3 | -3.24 (active)
12 | GGGAAGUUCAUAUUGAUCCTT against Gsdma | 0.691
13 | GGGUCUACCACAUGUACAUTT against Slc16a6 | 2.23 (active)
14 | GGUGCUAUGGAAAAUCAAGTT against Dcaf1 | -1.04
15 | GCUAAAGCUAAGAUUGAAGTT against Poli | -0.0266
16 | CCUACGAGGAUACUUACAATT against Kif18b | 2.81 (active)
17 | GGUUUACCUCUAUGCUAUGTT against Upk3a | 1.39
18 | GCAGAACUUGACCACUGCCTT against Defb2 | 2.58 (active)
19 | CGAACCAUAGCUAGCUCCATT against Klhdc8b | -0.869
20 | GGUCAAAAGUUCUGGACAGTT against Spin4 | 5.6 (active)
21 | GUCAGUAUGGAGCGAUGGGTT against Zmiz2 | 0.695
22 | GCUUAUAACAGUUGAUGAGTT against Ndufs4 | -0.54

Row | Sequence | z-score
23 | GCUAUGACCGGAGGUUCUATT against Morn5 | 0.555
24 | GGAACUCACGCACAUAUUUTT against Net1 | -0.483
25 | GGAUACAAGAAACCUUAAGTT against Os9 | 1.09
26 | GGAGCGAGUAGACAUUCUGTT against Rdh13 | 1.72
27 | GGUUCUUUCCAAACAAGAGTT against Evc | 1.1
28 | GGACUCUUUUAUGAGUUUGTT against Lims1 | 0.757
29 | GGAGUACGAAUUCCUCACUTT against Arhgdib | -0.0475
30 | GCGACUGUACAACGAAUUGTT against Clp1 | 3.34 (active)
31 | GGGACUUGUCCAUCCUUUUTT against Qrfprl | -1.71
32 | GGCAAACUGUCUCUUCAGATT against Pim1 | -0.131
33 | GCAGGUUAUGGUCAUAUUUTT against Zfp646 | 0.583
34 | GGAACAUGGCACUUUCGUGTT against Pcdh10 | 0.905
35 | CCCGUCACCACUUAACAUGTT against Rasal2 | 0.699
36 | GGGUUGAUCCCUUUGAUUCTT against Pld4 | -0.268
37 | GGAUGCAUUUCUGAGCCACTT against Tacc2 | -1.62
38 | GGGAGCUACGUUCAGAAGUTT against Gckr | 1.63
39 | GGUCAAAUGCACCCGAUUATT against Hoxc10 | 2.44 (active)
40 | GGUGAUAACUCCGGGCCAATT against Fam3b | 2.32 (active)
41 | GCAAAUAAUGAGGUCCAGATT against Rbms2 | -0.377
42 | CCUUUACUGUCCAUUCCGATT against Stxbp2 | -0.533
43 | GGUGCUCCUAUCCUGUUCATT against Lhfp | -0.331
44 | GGCCUGUAGUCAAUGGAAATT against Magi2 | -0.382

Row | Sequence | z-score
45 | GCUCUGAACUCAAUAAUAATT against Atg7 | -0.875
46 | GGAGAAGGACCAUCUAAAGTT against Cmah | 0.901
47 | ACUCCUAUGAGCUAGCUGUTT against Krt42 | 0.919
48 | CCUGUAAACCAGAUAAGCCTT against Defb1 | -0.0772
49 | GGACUUUCUGAUGGACUUGTT against Sapcd1 | 1.59
50 | CCUAUCAAAUUAAAUGCGCTT against Muc13 | -0.6
51 | GGGUUUGGUCGUAAACAGCTT against Limd2 | -1.06
52 | GGAAAACCUAAUAAGGUUCTT against Iqce | 2.72 (active)
53 | GCGCGAUUCAGAGGUUUCATT against Raver2 | 0.238
54 | GGCACUACCACAAGUAUAGTT against 1700073E17Rik | 0.0893
55 | GGUUCCUUAAUUUAUUGCCTT against Fbxl22 | 2.31 (active)
56 | GCAUCAAUUGUCAGGAAAUTT against Rev3l | 0.807
57 | GGGACACCCUUUGAAGAUGTT against Ube2b | -0.314
58 | GGCUGACAGACAAGAUUGUTT against Tfb1m | -1.3
59 | GGUGUUUCAUAAGAAGGAATT against 1700010H22Rik | -1.01
60 | GGAACUGAUAAACUACUCUTT against Olfr1126 | -2.08 (active)
61 | CCAAAGGUUACCAGGAAGCTT against Pcsk4 | 0.124
62 | GGAUGUUAAAGCAAGUGUATT against Olfr1153 | 0.169
63 | GCCAUCUACUCUUUAAAUATT against Pdha1 | 0.351
64 | GCAUAAACUAACCACUUAGTT against Evi2b | -1.77
65 | GCCUGGUUACAGCAUUAACTT against Rimkla | -1.75
66 | GCUUUUCAUACCUGUUUCCTT against 9930111J21Rik2 | -0.227

Row | Sequence | z-score
67 | GGCCCUUACUUCCACAUCATT against Fam104a | -0.711
68 | GGCAAUUUUCAGAGAAGUUTT against Fosb | -2.08 (active)
69 | GGUCUUCUUCGUGUUCAUCTT against Olfr281 | -0.0815
70 | GGGCUCUAACAUCUUAUACTT against Tbc1d31 | 1.54
71 | GGAGAAAAGAGGCUUCCAGTT against Lad1 | 0.754
72 | GGAUUUCUUUGUCAGUACUTT against Il22ra2 | 0.791
73 | GGAACUGAAAAACUCAACUTT against Evi2a | -3.13 (active)
74 | GCUUUCAUAGCUGGAAACCTT against Olfr173 | 0.452
75 | CCCUAAUAGGUCAAUAAAGTT against Vmn1r71 | -0.0066
76 | GGAUCAAUUGGCACUAGACTT against Zfp787 | -1.31
77 | GGAAGUUGGUUAUACUCGUTT against Lins1 | 0.822
78 | GGUUUGGCUUAGCUCAUCATT against Mettl24 | -2.72 (active)
79 | GGCAAACCUGCUUCUGCUATT against Prss52 | -1.27
80 | GCUACCAGGAUAGCGAAACTT against P2rx2 | 0.826
81 | GGAGUAUGUGGAAUGUCUATT against Creb3l1 | -0.903
82 | GGGCGUGAUUUAUUUCUACTT against Mfsd6l | 1.45
83 | GGUAAUGAGCAGAUGAAGCTT against Sgta | 0.622
84 | CGAAUUCAUACCAAGAAAGTT against Myo3a | 0.477
85 | GCAGACUCUUCCAAGUAAUTT against Lrrc28 | 0.529
86 | GGGUUGUCUUCAUCUACUUTT against Crhr1 | 3.47 (active)
87 | GGAAUAAGGAAGUUAUUGGTT against Olfr706 | -0.356
88 | GCAGUUUCUAAUGAAGGUUTT against Ppp2r5a | 0.416

Row | Sequence | z-score
89 | GGUGAGCAUGGACUAUGAUTT against Syt12 | -1.09
90 | CCUGAUUGGGAUCUCAAGATT against Ccdc12 | -0.673
91 | GGAAAACAACGAAUUGCUCTT against Uri1 | 0.791
92 | GGCUAAAACAGGAAAUCUGTT against Mip | -0.398
93 | GCAGGUACUGCGCUAUUAUTT against Atp13a2 | -0.766
94 | CCAAGAUUCGGUUUUGCUUTT against Trerf1 | -0.33
95 | CCCACCAGUAAGGAGUUCATT against Dido1 | -0.177
96 | AGGCACGUCUGAUUGCAUGTT against LOC432823 | 0.578
97 | GCAGCUGUCAUGUAUACAGTT against Olfr59 | -0.867
98 | GGCUUUGAUUAUGUUCCCATT against Fcer2a | -0.188
99 | GCCCAAAGAUGACAUCGUATT against Gars | 1.74
100 | GGAUGGAGGAAGACUCGAUTT against Etv6 | 2.14 (active)
101 | GCCUCAUCCCUAUAGUCCUTT against Spaca9 | -0.257
102 | GGAUUUUGCACUAUAACAATT against Zmat3 | 3.83 (active)
103 | GGCUAUGGGAAUCAUGAAUTT against H2bc18 | -2.84 (active)
104 | GGAAUAGAAGCACUGUGUGTT against Brs3 | -1.35
105 | GGCUUUACUUCUUGCUGUGTT against Olfr1412 | -0.918
106 | GCUUCCCUGCCGUGAUGAUTT against Git1 | -1.15
107 | GGUUAUCUUGAAUAAAGCUTT against Zfp346 | -0.303
108 | GGAUUUGAACUCAGAUGUUTT against A430057M04Rik | 2.15 (active)
